Most compounds without a hit are left out; they make up all but 2.6% or so of the library.
APOBEC3G inh: inhibitors of human APOBEC3G DNA deaminase; Q9HC16; recombinant A3G, ssDNA deamination FAM/TAMRA fluorescence; inhibition, % at 20 µM; hit rate 0.28% among 330,000; AID 493012;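 active = inhibition of at least 40% at 20 µM, with no more than 30% in the related APOBEC3A deaminase screen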;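 also: plate controls were DMSO wells with A3G for no effect and wells lacking A3G enzyme for full effect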
APOBEC3A inh: inhibitors of human APOBEC3A DNA deaminase; P31941; recombinant A3A, FAM/TAMRA ssDNA deamination fluorescence; inhibition, % at 20 µM; hit rate 0.41% among 330,000;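 active = at least 40% inhibition at 20 µM here, with at most 30% in a related deaminase screen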;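 also: plate controls were A3A with DMSO for no effect and wells lacking A3A enzyme for full effect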
Target sequence (P31941 whole entry, looked up): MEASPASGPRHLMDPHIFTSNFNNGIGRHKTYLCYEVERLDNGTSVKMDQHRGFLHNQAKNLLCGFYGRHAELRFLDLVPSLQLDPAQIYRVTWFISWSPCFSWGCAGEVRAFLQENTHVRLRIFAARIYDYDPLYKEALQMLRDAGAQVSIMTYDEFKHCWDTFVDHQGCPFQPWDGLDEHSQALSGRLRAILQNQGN
PABP1 MLLE inh: blocks PAM2 peptide binding to the PABP1 MLLE domain; P11940; GST-MLLE / FITC-PAM2 fluorescence polarization; inhibition, % at 20 µM; hit rate 0.36% among 360,000; AID 588489; in the data active = inhibition above about 35%, passing the limit was not always enough;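 also: plate controls were DMSO wells with GST-MLLE for no effect and wells lacking GST-MLLE protein for full effect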
eIF4H inh: inhibitors of RNA binding by human eIF4H | Q15056 | eIF4H fluorescence polarization binding assay | inhibition, % at 35 µM | hit rate 0.94% among 290,000;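 also: calls also rest on retests at 20 µM and on dose response follow-up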
PHOSPHO1 inh: PHOSPHO1 (human) inhibition. hit rate 1.1% among 290,000. AID 1565. recombinant PHOSPHO1, absorbance phosphatase assay. inhibition, % at 13.3 µM. Q8TCT1; in the data active = inhibition above about 60%
PABP FP inh: blocks human PABP binding to poly(A) RNA. hit rate 1% among 290,000. P11940. calls only at 35 µM. fluorescence polarization. AID 2014;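 also: calls also rest on retests at 20 µM and on dose response follow-up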
Active calls of the source: *; i = inactive; u = inconclusive; x = no result given; + = active, no number. Unless noted, no rule for the calls is given here.

SMILES | APOBEC3G inh | APOBEC3A inh | PABP1 MLLE inh | eIF4H inh | PHOSPHO1 inh | PABP FP inh
CCN(CC)C(=O)C1=C(C)N(Cc2ccccc2)C(=O)C(CC(=O)NC2CCCCC2)C1 (stereo unspecified) | x | x | 7 | x | x | x
COCCCNC(=O)c1cccn2c(=O)c3cc4ccccc4cc3nc12 | -6 | -3 | 36 | 20 | 95* | +
N#CC1=C2SCN(Cc3ccco3)CN2C(=O)CC1c1ccc(Cl)cc1 (stereo unspecified) | -3 | 2 | -23 | 12 | 76* | i
O=S(=O)(NCc1csc(-c2cccnc2)n1)c1ccc(Br)cc1 | -1 | -5 | -5 | -8 | 80* | i
CN(C)S(=O)(=O)n1cc(/C=C(\NC(=O)c2ccccc2Cl)C(=O)NCCN2CCOCC2)c2ccccc21 | 2 | -4 | 8 | -7 | 65* | i
Oc1ccc(/C=N/Nc2ccc(Cl)nn2)c(O)c1O | 31 | 18 | 40 | 80* | 11 | +
CNc1cc(C)nc(N2CCOCC2)n1 | -5 | 1 | 3 | 92* | 28 | i
O=C(COC(=O)CNC(=O)c1ccc(Cl)cc1)Nc1cccc(S(=O)(=O)N2CCCC2)c1 | -3 | -8 | -3 | -4 | 19 | i
O=C1CCCC2=C1C(c1ccccn1)Nc1ccc(C(=O)c3ccccc3)cc1N2 (stereo unspecified) | -4 | 0 | 4 | -5 | -5 | i
CC1(c2ccc3ccccc3c2)NC(=O)N(CC(=O)N2CCCC(C(F)(F)F)C2)C1=O (stereo unspecified) | -3 | -1 | 6 | x | x | x
COc1cc(OC)cc(-c2oc3cccnc3c2C#CCCO)c1 | -4 | -1 | 16 | 10 | -2 | i
C/C(=N\NC(=O)CCC(=O)Nc1ccccc1)c1cccs1 | -8 | -2 | 4 | 1.1* | -24 | i
O=C(O)c1cccc(NC(=O)c2ccc3c(c2)C(=O)N(Cc2ccco2)C3=O)c1 | -5 | 2 | 6 | 62* | 41 | i
CCc1nc2ccc(C(=O)N3CCN(C(=O)c4ccco4)CC3)cn2c1N(C)Cc1nccn1C | x | x | 1 | x | x | x
Cc1ccc(S(=O)(=O)N2CCC(C(N)=O)CC2)c(C)c1C | -6 | -2 | 8 | 5 | -31 | i
O=C(Nc1cccc(Oc2ccc(C(=O)O)c(C(=O)O)c2)c1)c1ccc(-c2ccccc2)cc1 | -3 | 5 | 3 | 66* | 28 | i
CC(C)CNC(=S)NNC(=O)c1ccc(OC(F)F)cc1 | -5 | 0 | -15 | 2 | 94* | i
O=C(N/N=C/c1ccc(O)c(O)c1)N/N=C/c1ccc(O)c(O)c1 | 4 | 6 | -8 | 56* | 24 | i
COc1cc(/C=C(\C#N)C(=O)NCc2ccccc2)ccc1OCc1ccc(C(=O)O)cc1 | 0 | -2 | -4 | -4 | 2 | i
CCOC(=O)C1CCCN(Cc2cccs2)C1 (stereo unspecified) | 5 | 4 | 5 | 5 | 73* | i
O=C(O)c1ccsc1Cc1cccs1 | x | x | 9 | x | x | x
CSc1nc(N(CCO)CCO)c2sc3nc(-c4ccco4)c4c(c3c2n1)CCC4 | x | x | 31 | 89* | 79* | +
Cc1ccc2c(c1)C(c1ccccc1)N(C(=O)c1ccc(Br)cc1)CC(=O)N2 (stereo unspecified) | x | x | -10 | -6 | 24 | i
COC(=O)c1cc(C(=O)OC)cc(-n2c(C)cc(C(=O)CC#N)c2C)c1 | -4 | -7 | -3 | 59* | -16 | +
CN1/C(=C/c2cccc[n+]2CCO)Sc2ccccc21 | 41 | 93 | -139 | x | 14 | x
COCCn1c(C)cc(C(=O)CSc2nc3ccccc3s2)c1C | 2 | 1 | -5 | 54 | 7 | i
CCN(CC)c1ncnc2c1ncn2[C@H]1CN(Cc2ccc(-c3ccccc3)cc2)C[C@@H](CO)O1 | x | x | -10 | x | x | x
O=C(c1ccc(Cl)cc1)c1oc2ccccc2c1CS(=O)c1ccc(Cl)cc1 (stereo unspecified) | -2 | -1 | 26 | -7 | 107* | i
CN(C)C(=O)c1ccc(NC(=O)c2cc(-c3ccco3)nc3ccccc23)cc1 | 13 | 37 | 2 | 77* | -1 | +
